Reference: PubChem BioAssay (Tox21)
Records with an inconclusive call do not appear. Active and inactive are the calls of the source. Unless noted, the call rests on the fitted dose curve.

Legend:
[1] = Nuclear factor erythroid 2-related factor 2/antioxidant responsive element (Nrf2/ARE) small molecule agonists: qHTS cell viability counter screen in human keratinocytes (AID 1919968; active means well fitted curve in the direction sought with a large enough effect in the repeat runs; an effect the other way counts as inactive or inconclusive; further: nearly all actives have a fitted effect of over 55% in size)
Outline: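 Viability counter-screen: KeratinoSens reporter cells, DMSO-delivered compounds, 23 h at 37 C, CellTiter-Fluor fluorescence.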

[2] = Nuclear factor erythroid 2-related factor 2/antioxidant responsive element (Nrf2/ARE) small molecule agonists: luciferase reporter gene qHTS assay in human keratinocytes (AID 1919969); further: nearly all actives have a fitted effect of over 35% in size
[3] = molecular target: Gonadotropin-releasing hormone receptor (Homo sapiens) (UniProt P30968); experiment: Human gonadotropin-releasing hormone receptor (GnRHR) small molecule agonists, calcium flux assay in GnRHR-HEK293 cells (AID 1920063); further: nearly all actives have a fitted effect of over 35% in size
Outline: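 Tox21-format agonist screen using human GnRHR-expressing HEK293 cells and a fluorescent calcium dye; kinetic 3-min fluorescence reading after compound addition, 15-point concentration series run in triplicate.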

[4] = molecular target: KiSS-1 receptor (Homo sapiens) (UniProt Q969F8); experiment: Human kisspeptin (KISS1R) small molecule agonists, calcium flux assay in KISS1R-HEK293 cells (AID 1920064; active means well fitted curve in the direction sought with a large enough effect in the repeat runs; an effect the other way counts as inactive or inconclusive)
Outline: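 Intracellular calcium mobilization in KISS1R-HEK293 cells was recorded by fluorescence (Ex/Em 480/540) for 3 min following compound addition to cells pre-loaded 1 h with calcium dye.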

[5] = G protein-coupled receptor (GPCR) small molecule agonists, calcium flux assay: HEK293 wild type cell line counter screen (AID 1920065)
Outline: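 In this agonist-mode screen, ATP is the positive control and DMSO the vehicle. Cells grow 18 h before a 1 h dye incubation at 37 C; signal is taken at Ex/Em 480/540 over 3 min.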

[6] = p53 small molecule agonists, cell-based qHTS assay with human liver microsomes (AID 1963577)
Outline: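 Cells carrying a p53-responsive bla reporter were rested 5 h (37 C, 5% CO2) before compound transfer. Human liver microsomes plus NADPH, 0.5 mg/mL final apiece, supplied metabolism during the 16 h 37 C exposure.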

[7] = p53 small molecule agonists, cell-based qHTS assay with rat liver microsomes (AID 1963578)
Outline: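 Fluorescence from a beta-lactamase reporter under a p53 response element was measured after cells had been incubated 16 h at 37 C with test compound and rat liver microsomes plus NADPH (0.5 mg/mL final each).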

[8] = p53 small molecule agonists, cell-based qHTS assay with human liver microsomes: qHTS cell viability counter screen (AID 1963579); further: nearly all actives have a fitted effect of over 45% in size
Outline: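 Seed p53RE-bla cells at 4,000 per well; incubate 5 h at 37 C; add compound, human liver microsomes and NADPH; incubate 16 h at 37 C; add CellTiter-Glo; after 30 min at room temperature, read luminescence.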

[9] = p53 small molecule agonists, cell-based qHTS assay with rat liver microsomes: qHTS cell viability counter screen (AID 1963580); further: nearly all actives have a fitted effect of over 45% in size
Outline: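 p53RE-bla HCT-116 cells were exposed 16 h at 37 C to compounds with rat liver microsomes (0.5 mg/mL) and NADPH (0.5 mg/mL). Viability was measured in the same wells as ATP content by CellTiter-Glo luminescence.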

[10] = p53 small molecule agonists, cell-based qHTS assay: qHTS cell viability counter screen (AID 1963581); further: nearly all actives have a fitted effect of over 45% in size
Outline: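 Compounds are pinned onto HCT-116 p53RE-bla cells and left 16 h at 37 C. Following the reporter FRET read, ATP is quantified by CellTiter-Glo luminescence after 30 min at room temperature.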

[11] = p53 small molecule agonists, cell-based qHTS assay (AID 1963582; active means well fitted activation curve with a large enough effect in the signal ratio in the repeat runs, not every such curve was filed as active; the % refers to the signal ratio)
Outline: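 Agonist activity was scored from beta-lactamase FRET fluorescence in p53RE-bla cells treated 16 h at 37 C with compounds in DMSO, substrate incubation being 2 h at room temperature.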

[12] = molecular target: 5-hydroxytryptamine receptor 2A (Homo sapiens) (UniProt P28223); experiment: 5-hydroxytryptamine receptor 2A (HTR2A) small molecule agonists, cell-based qHTS assay (AID 1963587); further: nearly all actives have a fitted effect of over 30% in size
Outline: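 CHO cells stably expressing human HTR2A, plated 18 h, loaded with calcium dye 1 h at 37 C. Agonist mode: compounds added and intracellular calcium fluorescence recorded kinetically for 2 min at 1 sec intervals.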

[13] = molecular target: Muscarinic acetylcholine receptor M1 (Homo sapiens) (UniProt P11229); experiment: Cholinergic receptor muscarinic 1 (CHRM1) small molecule antagonists, cell-based qHTS assay (AID 1963588); further: nearly all actives have a fitted effect of over 40% in size
Outline: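 CHRM1-CHO calcium-flux assay, antagonist mode. Cells were seeded 18 h, dye-loaded 1 h at 37 C and given compound for 5 min at RT, then acetylcholine was added at 50nM. FDSS fluorescence was read 3 min; 15 concentrations, three runs.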

[14] = molecular target: Muscarinic acetylcholine receptor M1 (Homo sapiens) (UniProt P11229); experiment: Cholinergic receptor muscarinic 1 (CHRM1) small molecule agonists, cell-based qHTS assay (AID 1963589); further: nearly all actives have a fitted effect of over 35% in size
Outline: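 Stable CHRM1-CHO cells (human receptor) were incubated 18 h, dye-loaded for 1 h at 37 C and exposed to test compounds for agonist activity, with calcium-dependent fluorescence followed kinetically.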

[15] = cAMP Responsive Elements (CRE) small molecule agonists, cell-based qHTS assay (AID 1963590)
Outline: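 FRET-based beta-lactamase readout (LiveBLAzer B/G, 2 h RT) quantified CRE activation in HEK 293T CRE-bla cells after 3 h treatment with DMSO-dissolved compounds.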

[16] = cAMP Responsive Elements (CRE) small molecule antagonists, cell-based qHTS assay (AID 1963591; active means well fitted inhibition curve with a large enough effect in the signal ratio in the repeat runs, not every such curve was filed as active; the % refers to the signal ratio)
Outline: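 qHTS in CRE-bla HEK 293T cells: compound in DMSO, then 0.25 uM NKH477 (final), 3 h at 37 °C/5% CO2; beta-lactamase FRET read-out after 2 h substrate incubation.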

[17] = molecular target: Beta-2 adrenergic receptor (Homo sapiens) (UniProt P07550); experiment: Adrenergic beta2 receptor (ADRB2) small molecule antagonists, cell-based qHTS assay (AID 1963592); further: series mostly up to about 92 µM; nearly all actives have a fitted effect of over 50% in size
Outline: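 Cells (CHO, stable ADRB2 overexpression) incubated 18-20hr at 37C; compounds added from DMSO; agonist mix (1nM isoproterenol, 100uM IBMX, 25uM Ro-20-1724) added; 0.5hr RT; d2-cAMP and anti-cAMP-cryptate added; 1hr RT; 665/615 nm read.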

[18] = molecular target: Beta-2 adrenergic receptor (Homo sapiens) (UniProt P07550); experiment: Adrenergic beta2 receptor (ADRB2) small molecule agonists, cell-based qHTS assay (AID 1963593);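 further: CHO cells stably overexpressing human ADRB2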
Outline: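 CHO cells stably over-expressing ADRB2 were plated overnight at 37C, then dosed with compounds plus a stimulation mix containing 100uM IBMX and 25uM Ro-20-1724 for 0.5hr at room temperature. cAMP was measured by HTRF competition, 1hr.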

[19] = molecular target: D(2) dopamine receptor (Homo sapiens) (UniProt P14416); experiment: Dopamine D2 receptor (DRD2) small molecule agonists, cell-based qHTS assay (AID 1963594); further: nearly all actives have a fitted effect of over 35% in size
Outline: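 HEK293 cells stably expressing human DRD2, pre-treated with PDE inhibitor Ro20-1724 (0.1 mM final) and compound 10 min at room temperature, then stimulated with NKH477 (200nM […]) for 30 min. cAMP read by HTRF (665/620 nm).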

[20] = molecular target: D(2) dopamine receptor (Homo sapiens) (UniProt P14416); experiment: Dopamine D2 receptor (DRD2) small molecule antagonists, cell-based qHTS assay (AID 1963595; active means well fitted inhibition curve with a large enough effect in the signal ratio in the repeat runs, with a control signal flat; the % refers to the signal ratio)
Outline: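 Stable D2 receptor HEK293 line, 24 h after seeding. Compound preincubated 10 min, then quinpirole (12 nM) with forskolin analogue NKH477 (200 nM), 30 min, room temperature. Detection by time-resolved FRET of cAMP.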

Measured: Potency

Muscarinic acetylcholine receptor M1 (Homo sapiens), sequence (P11229 whole entry, looked up): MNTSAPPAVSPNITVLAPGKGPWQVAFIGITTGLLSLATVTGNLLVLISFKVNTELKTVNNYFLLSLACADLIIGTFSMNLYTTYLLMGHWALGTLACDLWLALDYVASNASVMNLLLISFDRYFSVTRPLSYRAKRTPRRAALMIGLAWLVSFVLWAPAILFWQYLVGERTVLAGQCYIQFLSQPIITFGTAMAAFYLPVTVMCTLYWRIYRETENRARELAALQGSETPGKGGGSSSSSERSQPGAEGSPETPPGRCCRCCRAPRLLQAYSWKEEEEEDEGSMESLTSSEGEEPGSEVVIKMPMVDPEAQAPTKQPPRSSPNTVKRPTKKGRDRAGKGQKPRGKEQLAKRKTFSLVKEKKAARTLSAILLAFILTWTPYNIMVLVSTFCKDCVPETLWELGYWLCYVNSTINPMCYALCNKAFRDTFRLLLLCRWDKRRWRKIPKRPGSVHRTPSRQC
Gonadotropin-releasing hormone receptor (Homo sapiens), sequence (P30968 whole entry, looked up): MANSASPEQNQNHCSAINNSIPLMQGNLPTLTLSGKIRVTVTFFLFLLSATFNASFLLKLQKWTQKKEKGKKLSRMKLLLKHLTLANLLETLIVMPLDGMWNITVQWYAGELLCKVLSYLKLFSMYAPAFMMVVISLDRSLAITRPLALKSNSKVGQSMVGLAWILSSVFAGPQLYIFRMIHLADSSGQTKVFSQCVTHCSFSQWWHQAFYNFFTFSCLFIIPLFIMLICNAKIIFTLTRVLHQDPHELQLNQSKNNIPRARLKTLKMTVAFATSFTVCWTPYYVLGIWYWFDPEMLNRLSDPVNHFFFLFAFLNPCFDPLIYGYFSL
Beta-2 adrenergic receptor (Homo sapiens), sequence (P07550 whole entry, looked up): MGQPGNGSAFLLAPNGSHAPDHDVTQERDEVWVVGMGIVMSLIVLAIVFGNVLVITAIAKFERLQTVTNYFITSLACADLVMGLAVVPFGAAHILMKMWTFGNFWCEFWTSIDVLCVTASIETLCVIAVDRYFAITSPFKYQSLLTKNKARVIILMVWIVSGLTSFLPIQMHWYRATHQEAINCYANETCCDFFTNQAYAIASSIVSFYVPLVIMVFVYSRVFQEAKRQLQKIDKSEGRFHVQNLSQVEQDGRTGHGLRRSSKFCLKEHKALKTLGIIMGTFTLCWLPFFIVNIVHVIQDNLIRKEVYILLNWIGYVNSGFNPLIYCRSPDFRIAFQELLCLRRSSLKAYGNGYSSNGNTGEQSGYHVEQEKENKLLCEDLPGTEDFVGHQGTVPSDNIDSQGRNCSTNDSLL
D(2) dopamine receptor (Homo sapiens), sequence (P14416 whole entry, looked up): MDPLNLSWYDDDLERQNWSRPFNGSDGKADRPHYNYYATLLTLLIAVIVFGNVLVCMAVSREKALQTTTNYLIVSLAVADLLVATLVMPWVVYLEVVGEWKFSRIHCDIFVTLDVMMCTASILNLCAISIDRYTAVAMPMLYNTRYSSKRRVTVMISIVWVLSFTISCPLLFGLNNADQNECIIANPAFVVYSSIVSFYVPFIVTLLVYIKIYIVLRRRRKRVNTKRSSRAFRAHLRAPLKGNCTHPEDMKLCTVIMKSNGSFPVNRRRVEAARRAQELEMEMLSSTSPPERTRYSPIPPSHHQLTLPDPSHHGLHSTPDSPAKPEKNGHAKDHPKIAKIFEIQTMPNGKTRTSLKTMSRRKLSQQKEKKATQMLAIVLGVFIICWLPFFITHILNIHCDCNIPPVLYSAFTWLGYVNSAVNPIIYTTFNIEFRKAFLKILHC
KiSS-1 receptor (Homo sapiens), sequence (Q969F8 whole entry, looked up): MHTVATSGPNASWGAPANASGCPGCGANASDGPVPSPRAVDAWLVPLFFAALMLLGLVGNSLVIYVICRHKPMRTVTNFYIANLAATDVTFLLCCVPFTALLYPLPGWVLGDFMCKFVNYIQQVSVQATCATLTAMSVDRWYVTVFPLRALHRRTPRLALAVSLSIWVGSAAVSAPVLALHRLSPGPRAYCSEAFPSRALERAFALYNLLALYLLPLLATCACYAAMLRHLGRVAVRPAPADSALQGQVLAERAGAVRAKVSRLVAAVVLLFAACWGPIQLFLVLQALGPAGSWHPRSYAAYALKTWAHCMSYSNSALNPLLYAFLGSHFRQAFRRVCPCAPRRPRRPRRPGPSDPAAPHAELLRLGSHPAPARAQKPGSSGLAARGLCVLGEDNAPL
5-hydroxytryptamine receptor 2A (Homo sapiens), sequence (P28223 whole entry, looked up): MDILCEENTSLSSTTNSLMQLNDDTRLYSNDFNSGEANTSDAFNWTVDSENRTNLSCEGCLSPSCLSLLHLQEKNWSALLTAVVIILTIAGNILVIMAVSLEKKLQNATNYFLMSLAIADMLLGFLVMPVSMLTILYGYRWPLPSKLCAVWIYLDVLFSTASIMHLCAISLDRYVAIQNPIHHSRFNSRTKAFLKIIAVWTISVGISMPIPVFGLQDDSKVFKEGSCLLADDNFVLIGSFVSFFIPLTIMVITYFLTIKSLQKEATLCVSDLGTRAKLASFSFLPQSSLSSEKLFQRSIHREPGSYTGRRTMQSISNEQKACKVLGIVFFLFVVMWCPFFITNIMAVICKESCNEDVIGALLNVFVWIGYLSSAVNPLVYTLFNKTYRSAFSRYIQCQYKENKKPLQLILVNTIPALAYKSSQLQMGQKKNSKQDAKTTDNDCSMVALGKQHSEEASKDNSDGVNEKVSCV

CCOC(=O)C(=O)CCCCCCl
inactive: all assays above

O=C(O)c1ccc(Cl)cc1Cl
not listed: [12] | [18]
inactive: all other assays above

Cc1cccc(C)c1NC(=O)c1ccc(N)cc1
not listed: [12] | [16] | [18]
inactive: all other assays above

O=C1CCCCCCCCCCC(=O)OCCO1
not listed: [12] | [15] | [16] | [18]
inactive: all other assays above

Brc1c2ccccc2cc2ccccc12
not listed: [12] | [17] | [18]
inactive: all other assays above

CNC(=O)c1c(I)c(NC(=O)CCCCC(=O)Nc2c(I)c(C(=O)O)c(I)c(C(=O)NC)c2I)c(I)c(C(=O)O)c1I
inactive: all assays above

Cn1cccc1
not listed: [12] | [14] | [17] | [18] | [20]
inactive: all other assays above

COc1cccc(O)c1
not listed: [12] | [13] | [14]
inactive: all other assays above
